# Test results taken from PubChem BioAssay AID651813 (National Center for Advancing Translational Sciences (NCATS), 2012).
# The whole screen tested about 2,100 compounds, of which about 1,100 (52%) were called active. Inconclusive results (about 27%) are left out. Calls come from the whole dose curve; as a rule, active = well fitted inhibition curve with a large enough effect; inconclusive = small, poorly fitted or top-dose-only effect; inactive = no such curve, though single readings can be large or run the other way. So high a share suggests a set chosen from earlier hits. Some of the results follow.
# Target: DNA dC->dU-editing enzyme APOBEC-3G (Homo sapiens) (UniProt Q9HC16)
# Assay: qHTS for inhibitors of Vif-A3G interactions: Cherry picks counterscreen;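 note: hits raise yellow fluorescence by blocking Vif-driven A3G-eYFP degradation; nearly all actives have a fitted effect of over 70% in size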;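 for max response: max response given as percent of control signal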
# Settings: HeLa A3G-eYFP + Vif (tagged APOBEC3G with the HIV-1 protein that degrades it), eYFP fluorescence, 24 h
# Procedure, shortened: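 HeLa cells stably expressing A3G-eYFP and Vif were treated for 24 h at 37 deg C with compounds at several concentrations; yellow fluorescence (Ex 488 nm, Em 500-530 nm) read by Acumen Explorer, MG132 as positive control.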
# Potency is the fitted concentration of half-maximal effect.
# DNA dC->dU-editing enzyme APOBEC-3G (Homo sapiens), sequence (Q9HC16 whole entry, looked up): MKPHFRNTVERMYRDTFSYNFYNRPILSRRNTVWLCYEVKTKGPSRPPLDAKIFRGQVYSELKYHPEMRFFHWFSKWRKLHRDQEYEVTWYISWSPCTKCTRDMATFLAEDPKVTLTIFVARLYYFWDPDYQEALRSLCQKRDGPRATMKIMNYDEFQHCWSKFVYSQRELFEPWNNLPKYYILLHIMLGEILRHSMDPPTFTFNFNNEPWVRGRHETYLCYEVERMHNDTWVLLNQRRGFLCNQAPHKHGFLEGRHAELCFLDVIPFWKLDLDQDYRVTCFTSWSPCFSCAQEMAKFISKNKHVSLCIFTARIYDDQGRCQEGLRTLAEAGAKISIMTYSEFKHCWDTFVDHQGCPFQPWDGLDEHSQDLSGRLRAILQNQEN
SMILES,max response,Potency
COc1ccc2c(C)cc(SCC(=O)N(C)C3CCS(=O)(=O)C3)nc2c1 (stereo not given),–,20.6 µM (active)
N#C/C(=C\c1ccc(-c2ccc(C(=O)O)cc2)o1)c1nc2ccccc2[nH]1,–,4.61 µM (active)
Cc1[nH]c2ccccc2c1/C=N/Nc1ccc([N+](=O)[O-])cc1,–,8.2 µM (active)
COc1ccc(NC(=S)Nc2ncccc2C)c(OC)c1,-0.005% (inactive),–
O=C(Cn1ncc(Cl)c(Cl)c1=O)N1CCN(S(=O)(=O)c2ccc3ccccc3c2)CC1,–,11.2 µM (active)
CCn1cc(/C=C/c2cc[n+](C)cc2)c2ccccc21,–,1.77 µM (active)
CN(C)c1ccc(/C=C/c2ccnc3ccccc23)cc1C=O,–,5.17 µM (active)
COc1cc2cc(-c3ccc(OC)c(OC)c3C)nc(N)c2cc1OC,–,2.8 µM (active)
CCOC(=O)c1c(NC(=O)CSc2nc3ccc(OC)cc3[nH]2)sc2c1CC(C)(C)NC2(C)C,-23% (inactive),–
Cc1ccc(-c2nc(-c3cc4cccc(OCc5cccc(F)c5)c4oc3=O)no2)cc1,–,23.1 µM (active)
COc1ccc(NC(=O)COC(=O)c2cc(OC)c(OC)cc2NC(=O)c2ccco2)cc1OC,9.25% (inactive),–
COCCN1C(=O)/C(=C/c2ccc(N3CCCC3)cc2C)SC1=S,–,4.11 µM (active)
CCOC(=O)CSC1=C(C#N)C(c2ccc(C)s2)CC(=O)N1 (stereo not given),–,1.77 µM (active)
COc1ccc(NC(=O)c2sc3nc(-c4ccc(OC)cc4)cc(C(F)(F)F)c3c2N)cc1,–,1.3 µM (active)
COC(=O)c1cc(NC(=O)c2ccccc2)c(=O)oc1/C=C/Nc1ccc(Oc2ccccc2)cc1,11.8% (inactive),–
Cc1ccc2nc(/C(C#N)=C\c3ccc(OC(=O)c4cccs4)cc3)[nH]c2c1,–,11.2 µM (active)
COc1ccc(Cn2c(=O)cc(N)n(-c3ccccc3C)c2=O)cc1,–,11.2 µM (active)
Cc1ccccc1NCC(=O)N=Nc1c(O)[nH]c2ccc([N+](=O)[O-])cc12,-0.0304% (inactive),–
COc1ccc(NC(=O)c2cccc3ccccc23)cc1,–,15.8 µM (active)
COc1ccc(-c2n[nH]c3c2CN(C(=O)c2ccc(OC)c(OC)c2)CC3)cc1,–,9.94 µM (active)
COc1ccc(S(=O)(=O)N2CCN(C(=O)c3ccc([N+](=O)[O-])o3)CC2)cc1,-0.426% (inactive),–
COc1ccc2c(n1)Sc1nc3ccccc3nc1N2,–,3.26 µM (active)
O=[N+]([O-])c1cc(O)c2ncccc2c1,-9.81% (inactive),–

SMILES,max response,Potency
CCOC(=O)c1[nH]c(C)c(C(=O)Nc2ccc(C)cc2C)c1C,–,3.96 µM (active)
Cc1ccc(NC(=O)CO/N=C/c2ccc(N(C)C)cc2)cc1,–,23.1 µM (active)
CCN(CC)C(=O)c1sc2nc(-c3cccs3)cc(-c3ccc(Cl)cc3)c2c1N,–,15.8 µM (active)
Cc1ccc(CNC(=O)c2cccc3c2C(=O)c2ccc(N4CCCCC4)cc2S3(=O)=O)cc1,–,18.4 µM (active)
COc1ccc(-n2c(O)c(/C=N/NS(=O)(=O)c3cccc([N+](=O)[O-])c3)c3ccccc3c2=O)cc1OC,–,12.5 µM (active)
Cc1ccc2nc(/C(C#N)=C\c3ccc([N+](=O)[O-])o3)[nH]c2c1,–,18.4 µM (active)
Cn1cc(/C=C/c2ccnc3ccccc23)c2ccccc21,–,20.6 µM (active)
COc1ccc(C(=O)C[n+]2cc(Br)cc3ccccc32)cc1,–,8.2 µM (active)
Cc1ccc(CNC(=O)Cn2cc(C(=O)c3ccc(Cl)cc3)c(=O)c3ccc(C)nc32)cc1,-25% (inactive),–
COc1ccc(-c2nc3c4ccccc4ccn3c2Cc2ccsc2)cc1OC,-1.53% (inactive),–
CC(=O)Oc1c(-c2ccc(Br)o2)oc2ccccc2c1=O,-10.4% (inactive),–
CCOc1ccc(C(=O)C(CCC(CN(C)C)C(=O)c2ccc(OCC)cc2)CN(C)C)cc1 (stereo not given),-24.5% (inactive),–
COc1ccccc1NC(=O)c1oc2ccccc2c1NC(=O)c1cccc(OC)c1OC,–,5.8 µM (active)
Cc1cc(C)c(NC(=O)Cn2c(=O)n(Cc3ccc(C(=O)NCc4ccco4)cc3)c(=O)c3sccc32)c(C)c1,–,18.4 µM (active)
Cc1cc(C)c(N2C(=O)CC(Sc3ccccc3N)C2=O)c(C)c1 (stereo not given),–,17.7 µM (active)
CCC[N+](C)(C)c1ccc(/C=C/c2ccncc2)cc1,–,16.4 µM (active)
COc1cc(/C=C/C(=O)c2ccc3c(c2)OCCO3)cc(Br)c1OCC(=O)N(C)C,–,14 µM (active)
O=C1OC(/C(=C\Nc2cc(Cl)ccc2O)[N+](=O)[O-])c2ccccc21 (stereo not given),4.09% (inactive),–
CCOC(=O)c1ccc(NC(=S)NC(=O)C2CCCC2)cc1,-2.63% (inactive),–
COc1ccc(C(=O)NC2CCCc3ccccc32)cc1[N+](=O)[O-] (stereo not given),–,7.04 µM (active)
COC(=O)/C(=C\Nc1ccc(Cl)cc1Cl)NC(=O)c1ccc(OC)cc1,–,1.98 µM (active)
COC(=O)c1c(-c2ccccc2Cl)noc1/C=C/N(C)C,16.3% (inactive),–
O=S(=O)(Nc1nc2ccccc2nc1N1CCN(c2ccccn2)CC1)c1ccc(Cl)cc1,–,16.4 µM (active)

SMILES,max response,Potency
CN(C)c1ccc(C=Cc2nccc3ccccc23)cc1,–,14 µM (active)
c1cncc(-c2nc(NCc3cccs3)c3ccccc3n2)c1,-5.92% (inactive),–
CN1CCN(c2ccc([N+](=O)[O-])cc2C(=O)c2ccc(Br)cc2)CC1,–,4.98 µM (active)
O=C(NC(=S)N1CCN(c2ccccn2)CC1)c1ccccc1,-0.54% (inactive),–
CN(C)c1ccc(/C=C(\C#N)c2nc3ccccc3c(=O)[nH]2)cc1,–,0.411 µM (active)
c1ccc2[nH]c(NN=C3CCCCCC3)nc2c1,0.674% (inactive),–
N#Cc1ccc(-c2cccnc2)nc1SCC(=O)c1ccccc1,–,2.91 µM (active)
COc1ccc(NS(=O)(=O)c2cc(NC(=O)c3ccc(=O)[nH]c3)ccc2N2CCCC2)cc1,–,5.59 µM (active)
CSc1ccc(C2NC(=O)c3ccccc3N2)cc1 (stereo not given),–,11.2 µM (active)
CCCN1C=CC(=CC=C(C#N)C#N)C=C1,–,9.94 µM (active)
O=C(/C=C/c1cccs1)NCc1ccc2c(c1)OCO2,-24.4% (inactive),–
COc1cc(-c2noc(C)c2C#Cc2ccc(N)cc2)cc(OC)c1OC,–,0.444 µM (active)
CCc1ccc(N=Nc2ccc(O)c3[nH]cnc23)cc1,–,7.31 µM (active)
Cc1ccnc(N/C=C(\C#N)c2nc(-c3cccc(Br)c3)cs2)c1,–,11.2 µM (active)
CC(=Nc1ccccc1)C1=C(O)C(Cc2ccccc2)NC1=O (stereo not given),–,0.396 µM (active)
COc1ccc(-n2c(O)c(/C=N/NS(=O)(=O)c3ccc(C)c([N+](=O)[O-])c3)c3ccccc3c2=O)cc1OC,–,4.61 µM (active)
COc1ccc(-c2csc(-c3ccc(O)cc3)n2)cc1,–,5.59 µM (active)
CN1C(=O)C(O)(C2COC(C)(C)CC2=O)c2cc(Br)ccc21 (stereo not given),-0.606% (inactive),–
CC(C)(C)NCC(=Cc1ccccc1)C(=O)c1ccccc1,-3.58% (inactive),–
Cc1ccc(-c2cn3nc(-c4ccccc4)c(-c4ccccc4)nc3n2)cc1,–,16.4 µM (active)
CN(C)c1ccc(/C=C/C(=O)c2ccc(O)cc2)cc1,57% (inactive),–
Cc1cc(/C=C2\NC(=S)N(C)C2=O)ccc1N1CCCC1,–,5.59 µM (active)
CN(C)c1ccc(/C=C/c2cc(N(C)C)nc3ccccc23)cc1,–,6.51 µM (active)

SMILES,max response,Potency
Cc1ccc(N2C(=O)c3cccc4c(N5CCN(C)CC5)ccc(c34)C2=O)c2cccnc12,–,15.8 µM (active)
COc1cccc(/C(O)=C/c2nc3ccc(C(=O)NCCc4cccc(C)c4)cc3[nH]c2=O)c1,–,13 µM (active)
CC(C)c1ccc(C(=O)NCCCNC(=O)c2cnccn2)cc1,10.5% (inactive),–
NC(=O)c1c(NC(=O)c2ccccc2)sc2c1CCN(Cc1ccccc1)C2,–,15.8 µM (active)
O=C(NCc1ccccc1)C(=O)NCC1COc2ccccc2O1 (stereo not given),–,12.5 µM (active)
COc1cc2ccccc2cc1C(=O)N/N=C/c1cccs1,–,1.77 µM (active)
COc1ccc(NC(=O)C2(C)Cc3c(-c4cccc(C(N)=O)c4)ccnc3O2)cc1 (stereo not given),–,4.44 µM (active)
CN(C)c1ccc(/C=C/c2ccnc3c(N)cccc23)cc1,–,14.6 µM (active)
COc1cc(C(=O)NCC(=O)N2CCN(S(=O)(=O)c3cc(C)ccc3C)CC2)cc(OC)c1OC,–,9.94 µM (active)
CN(C)C=Nc1c(Br)cc(Br)c2nonc12,–,4.61 µM (active)
COC(=O)c1sccc1NC(=S)Nc1cc(C)cc(C)c1,5.75% (inactive),–
CCOc1ccccc1Oc1nc(C)nc2c1oc1ccccc12,–,2.91 µM (active)
CC(=O)N/N=C/c1cc(C(C)(C)C)cc(/C=N/NC(C)=O)c1O,–,20.6 µM (active)
CCN1C/C(=C\c2cccc([N+](=O)[O-])c2)C(=O)/C(=C/c2cccc([N+](=O)[O-])c2)C1,–,11.2 µM (active)
Cn1c(=S)c2[nH]c(SCCN3CCCC3)nc2n(C)c1=O,14.3% (inactive),–
CN(C)/C=N/C1=C(C#N)C(c2cccs2)c2ccc3ccccc3c2O1 (stereo not given),–,2.8 µM (active)
CCSC1=NSC2=NC(=O)/C(=C\c3coc4ccccc4c3=O)C(=N)N12,–,16.4 µM (active)
COC(=O)c1cc(Nc2nc3ccccc3nc2NS(=O)(=O)c2ccc(C)cc2)ccc1Cl,-22.7% (inactive),–
COc1ccc(C2=NOC(C(=O)NCc3ccc(F)cc3)C2)cc1 (stereo not given),-20.8% (inactive),–
CCN(CC)c1ccc(/C=C(/C#N)c2nc3ccccc3[nH]2)c(OC(C)C)c1,42% (inactive),–
CCOc1ccccc1C(=O)Nc1c(C(=O)Nc2ccc(F)cc2)oc2ccccc12,–,2.06 µM (active)
